Compound activity deposited in PubChem BioAssay by several laboratories.
In the library only some 5.9% were active in any assay of this set; here they are far more common.
LANA-H2B inh = blocks KSHV LANA binding to histone H2A/H2B; Q9QR71; actives 0.6% (n = 320,000); AID 2629; inhibition, % (concentration not given with the values); cell-free LANA-H2A/H2B peptide, fluorescence polarization; in the data active = inhibition mostly above about 10%, no sharp cut-off; inactive = mostly below about 6.7%
Target sequence (Q9QR71 whole entry, looked up): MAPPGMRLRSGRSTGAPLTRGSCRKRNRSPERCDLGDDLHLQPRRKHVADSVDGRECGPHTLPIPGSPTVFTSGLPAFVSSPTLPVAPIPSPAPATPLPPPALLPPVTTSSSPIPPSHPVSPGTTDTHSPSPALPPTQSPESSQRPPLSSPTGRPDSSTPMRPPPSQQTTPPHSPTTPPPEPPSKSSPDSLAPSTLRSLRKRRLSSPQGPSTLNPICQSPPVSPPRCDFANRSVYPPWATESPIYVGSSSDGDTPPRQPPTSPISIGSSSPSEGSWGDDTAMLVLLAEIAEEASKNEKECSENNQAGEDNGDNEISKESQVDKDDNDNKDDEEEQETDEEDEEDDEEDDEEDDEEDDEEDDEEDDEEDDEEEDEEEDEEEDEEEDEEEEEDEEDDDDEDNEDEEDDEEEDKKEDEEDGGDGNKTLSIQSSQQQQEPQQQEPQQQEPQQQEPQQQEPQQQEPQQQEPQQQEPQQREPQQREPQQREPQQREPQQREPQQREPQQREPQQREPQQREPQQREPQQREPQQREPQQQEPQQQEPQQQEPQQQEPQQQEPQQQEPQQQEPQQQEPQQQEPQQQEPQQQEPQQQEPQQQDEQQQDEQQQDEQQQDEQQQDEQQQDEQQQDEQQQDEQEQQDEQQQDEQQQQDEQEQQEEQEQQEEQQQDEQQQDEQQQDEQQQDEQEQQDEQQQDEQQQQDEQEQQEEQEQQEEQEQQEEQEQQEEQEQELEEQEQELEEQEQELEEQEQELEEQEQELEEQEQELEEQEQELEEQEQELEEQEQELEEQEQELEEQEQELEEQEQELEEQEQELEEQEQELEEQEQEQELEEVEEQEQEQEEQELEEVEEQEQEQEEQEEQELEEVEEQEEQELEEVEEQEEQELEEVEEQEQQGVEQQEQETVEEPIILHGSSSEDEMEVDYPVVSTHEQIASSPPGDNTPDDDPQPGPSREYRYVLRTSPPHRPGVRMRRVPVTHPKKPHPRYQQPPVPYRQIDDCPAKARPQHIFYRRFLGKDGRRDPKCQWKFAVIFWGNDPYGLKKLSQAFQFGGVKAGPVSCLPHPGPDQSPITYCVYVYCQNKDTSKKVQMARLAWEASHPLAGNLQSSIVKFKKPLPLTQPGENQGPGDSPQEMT
PRMT1 inh = PRMT1 (human) inhibition, primary screen; Q99873; recombinant PRMT1, activity-based probe fluorescence polarization; inhibition, % at 2.79 µM; actives 1.3% (n = 370,000); AID 652257;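 active = inhibition above about 21% made by adding two undisclosed values, limit read from the data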
ABHD5-PLIN5 inh = blocks binding of human ABHD5 to perilipin-5; Split G. princeps luciferase complementation, luminescence, 4 h; Q00G26+Q8WTS1; actives 0.78% (n = 360,000); inhibition, % at 4 µM;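 active = inhibition above the mean inhibition across every tested compound plus 3 SD, cut at about 22% in these data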;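 also: 0% = DMSO only wells and the 100% control is not disclosed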
ALR H2O2 inh = human ALR oxidase inhibition via reduced H2O2 | purified ALR, DTT oxidation, H2O2 HRP-luminol luminescence | inhibition, % (test concentration not listed) | actives 3.8% (n = 290,000);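 active = mean replicate inhibition above about 79%, with every replicate also reaching it, limit read from the data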
Rtt109 HAT inh = C. albicans Rtt109 histone acetyltransferase inhibition; purified Rtt109/Vps75, ThioGlo CoA-SH fluorescence, 4 h; inhibition, % at 34.9 µM; actives 0.16% (n = 330,000);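 active = inhibition of at least 50% in every replicate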
rCAG RNA binder = binds r(CAG) RNA repeats | actives 1.3% (n = 370,000) | r(CAG) RNA repeat, TO-PRO-1 dye displacement fluorescence | inhibition, % at 3 µM;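 active = inhibition above the plate cutoff, the mean of all test compounds on that plate plus 3 SD, cut at about 35% in these data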;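 also: 0% = DMSO alone and 100% = 100 µM mitoxantrone as full dye displacement; higher means more dye released from RNA so lower well fluorescence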
The depositor's hits bear a star; i = inactive; nt = no result shown.

SMILES	LANA-H2B inh	PRMT1 inh	ABHD5-PLIN5 inh	ALR H2O2 inh	Rtt109 HAT inh	rCAG RNA binder
C[C@H](O)[C@@H]1C(=O)N2CCc3c([nH]c4c(-c5ccccc5)cccc34)[C@@H]2C[C@@H]1N(C)C(=O)OCc1ccccc1	nt	-7	nt	nt	nt	8
O=S1(=O)CC(N2CCCCC2)CN1Cc1cn(Cc2cccc(C(F)(F)F)c2)nn1 (stereo not given)	nt	-1	5	nt	nt	0
COC(=O)c1ccccc1OCC(=O)N1CCN(c2ccc(F)cc2)CC1	3	-1	0	36	14	-8
CCNc1ccc2noc3c2c1C(=O)c1ccccc1-3	28*	154*	5	-2	-1	i
COc1cccc(-c2nc(CS(=O)(=O)CC(=O)NC3CCCC3)c(C)o2)c1	-2	1	-1	98*	9	-1
C=CCNC(=O)c1onc(CSc2ccc(C)c(C)c2)c1C(=O)O	6	1	-10	98*	-6	16
O=C(N[C@H](C(=O)N1CCC[C@H]1C(=O)NC1CCCC1)C1CCCCC1)C1CC1	nt	-6	nt	nt	nt	0
COc1ccc(S(=O)(=O)N2CCN(c3ccccn3)CC2)cc1OC	-1	-1	2	4	53*	-4
Cc1ccc(S(=O)(=O)CCC(=O)c2ccc(F)cc2)cc1	-5	16	16	10	0	-5
O=C(NNc1ccccc1)C(=O)NNS(=O)(=O)c1ccc(CCCl)cc1	-22	-3	2	99*	65*	6
O=C(O)c1cc(N/N=C/c2ccc(OCc3ccccc3)cc2)ccc1Cl	1	-7	-3	97*	8	13
CCc1ccccc1NC(=O)C1CCCN1S(=O)(=O)c1ccc2c(c1)n(C)c(=O)c(=O)n2C (stereo not given)	-3	-1	2	-4	-11	1
Cc1onc(-c2c(F)cccc2Cl)c1C(=O)OCC(=O)c1c[nH]c2ccccc12	29*	-2	1	1	2	11
CC(C)c1ccc(NC2CCCN(C(=O)CCN3CCCO3)C2)cc1 (stereo not given)	0	-1	-3	67	-2	-10
CC(=O)c1cccc(OC(=O)C2=CC=CN3CCS(=O)(=O)N=C23)c1	47*	0	-5	9	-18	2
O=S(=O)(c1cccc(-c2csc(-c3ccccc3)n2)c1)N1CCOCC1	-5	5	-7	98*	2	6
COc1ccc(NC(=O)/C(=C\c2ccccc2)NC(=O)c2ccco2)cc1	1	7	6	1	-5	1
COc1cccc(/C=N/c2sc(Cc3ccccc3)c(C)c2C(N)=O)c1O	-4	11	-5	12	3	37*
CN(Cc1ccccc1)c1nccn2ccnc12	nt	3	5	nt	nt	0
O=C(NC1=NCCS1)c1cc(-c2ccc(F)cc2)nc2ccccc12	2	2	0	0	-6	2
COc1cc(CNc2ccc(N3CCOCC3)cc2)cc(Br)c1OC	-2	6	1	98*	26	4
CCc1cc2c(nc1CC)CCCN2Cc1ccc(Br)cc1	nt	-3	nt	nt	nt	2
Cc1ccc(NC2c3ncccc3C(=O)N2Cc2ccc(F)cc2)cc1 (stereo not given)	0	1	11	97*	3	-4
CN(CCC1CCOCC1)C(=O)CC1C(=O)NCCN1Cc1c(F)cccc1Cl (stereo not given)	40*	2	3	-14	3	-4
Cc1cccc(C(=O)N2CCCC(Nc3ccc(C)c(C)c3)C2)n1 (stereo not given)	1	-3	-1	99*	7	-7
SMILES	LANA-H2B inh	PRMT1 inh	ABHD5-PLIN5 inh	ALR H2O2 inh	Rtt109 HAT inh	rCAG RNA binder
Cc1cc(NS(=O)(=O)c2ccc(NC(=O)COc3ccccc3[N+](=O)[O-])cc2)no1	0	3	-2	-1	-2	33
Cn1c(NCCN2CCCC2)nc2cc(-c3cccc(C(F)(F)F)c3)sc2c1=O	nt	nt	3	nt	nt	nt
Cn1c(N/N=C/c2c[nH]c3ccccc23)nc2ccccc21	-5	-1	-2	98*	20	12
COc1ccc(CN2C(NC(=O)OCc3ccccc3)=NC3=CC(C)(C)n4c(=O)n(-c5ccccc5)c(=O)n4C32)c(OC)c1 (stereo not given)	nt	0	nt	nt	nt	19
COc1cc(/C=N/NC(=O)C2C3CCCCC32C)cc(Br)c1O (stereo not given)	1	0	0	86*	3	6
COC(=O)c1cc(NC(=O)CSC2=NCCS2)cc(C(=O)OC)c1	2	17	4	98*	3	3
O=C(Cn1cnc2ccccc2c1=O)N1CCN(C(=O)C2CCCO2)CC1 (stereo not given)	nt	7	nt	nt	nt	6
NS(=O)(=O)c1ccc(NC(=O)/C=C/c2ccco2)cc1	0	8	13	96*	4	13
Cc1cc(NS(=O)(=O)c2ccc(NC(=S)NC(=O)c3ccc(Cl)cc3Cl)cc2)no1	1	2	-3	67	12	65*
Cc1cccc(NC(=O)Nc2nc3ncccn3c2-c2ccccc2)c1	nt	-1	nt	nt	nt	0
COc1ccc(C(=O)CSc2nnc(-c3ccco3)n2C)cc1	-6	24*	3	25	6	5
COc1ccc(NC(=S)Nc2ccccc2F)c(OC)c1	1	1	-6	-34	-3	0
CN(C)CCCNc1cc(C(C)(C)C)nc2c(-c3ccccc3)cnn12	1	1	7	99*	-1	0
O=C(NCCCN1CCN(c2ccccc2)CC1)C1CCCN(c2ncnc3c2nc2n3CCCCC2)C1 (stereo not given)	-2	-2	-2	99*	0	-9
CC(c1ccco1)N(C(=O)c1ccccc1NS(=O)(=O)c1ccc(Cl)c([N+](=O)[O-])c1)c1ccccn1 (stereo not given)	-2	1	5	17	-10	69*
Cc1ccc(NC(NC(=O)c2ccccn2)C(Cl)(Cl)Cl)cc1 (stereo not given)	1	-1	-4	99*	4	0
Oc1ccc(N=Cc2cc(Br)c(N3CCOCC3)o2)cc1	-3	10	14	86*	10	8
COc1cc(/C=N/NC(=O)CSCc2ccc([N+](=O)[O-])cc2)cc(OC)c1OC	-4	1	-3	98*	7	0
CN(C)c1ccsc1C(=O)NNS(=O)(=O)c1ccc(Cl)cc1	-6	1	-6	nt	-2	1
CCCCNC(=O)C[C@@H]1C[C@@]2(C(=O)OC)CCCCC=C2N(Cc2ccccc2)C1=O	nt	0	0	nt	nt	1
Cc1ccc(C(=O)CSC2=C(C#N)C(c3ccco3)C3=C(CCCC3=O)N2)cc1 (stereo not given)	2	21	3	99*	-12	17
Cc1ccccc1NC(=O)Cc1nc(COC(=O)CCC(=O)c2ccccc2)cs1	104*	-1	5	-2	-1	4
COc1ccc(C(=O)CSc2nnc(CNC(=O)c3ccc(S(=O)(=O)N(C)C)cc3)o2)cc1	6	5	-2	98*	0	4
O=C(CSc1nnnn1-c1ccc(F)cc1)c1ccc(O)c(O)c1	2	4	-4	98*	6	20
C1C2CC3C1C3C2=NN=C1C2CC3C(C2)C13	nt	0	0	nt	nt	2
